Changes are numbered by the printed parent chain.
Columns and labels:
Test in all cases: PBM; 200 nM protein, PBS
Details in all cases: dsDNA, one strand shown
NKX2-4 [1] = target: T1, NKX2-4 (Homo sapiens, UniProt Q9H2Z4 175-261, P217L)
T1 sequence: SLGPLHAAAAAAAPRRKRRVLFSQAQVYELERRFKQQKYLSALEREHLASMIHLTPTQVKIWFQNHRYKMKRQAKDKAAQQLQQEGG

NKX2-4 [2] = target: T2, NKX2-4 (Homo sapiens, UniProt Q9H2Z4 175-261, T231S)
T2 sequence: T1 sequence with L43P, T57S

NKX2-4 [3] = target: T3, NKX2-4 (Homo sapiens, UniProt Q9H2Z4 175-261)
T3 sequence: T1 sequence with L43P

NKX2-4 [4] = target: T4, NKX2-4 (Homo sapiens, UniProt Q9H2Z4 175-261, R246Q)
T4 sequence: T1 sequence with L43P, R72Q

Sequence	binding signal (NKX2-4 [1])	binding signal (NKX2-4 [2])	binding signal (NKX2-4 [3])	binding signal (NKX2-4 [4])
CACCCGTA	9.75 upbm affinity estimate (log intensity, higher = more binding, comparable within an allelic series)	9.83 upbm affinity estimate (log intensity, higher = more binding, comparable within an allelic series)	9.77 upbm affinity estimate (log intensity, higher = more binding, comparable within an allelic series)	9.74 upbm affinity estimate (log intensity, higher = more binding, comparable within an allelic series)
ATTTAGTG	11.4 upbm affinity estimate (log intensity, higher = more binding, comparable within an allelic series)	11.6 upbm affinity estimate (log intensity, higher = more binding, comparable within an allelic series)	11.4 upbm affinity estimate (log intensity, higher = more binding, comparable within an allelic series)	11.5 upbm affinity estimate (log intensity, higher = more binding, comparable within an allelic series)
AAAGCACT	11.7 upbm affinity estimate (log intensity, higher = more binding, comparable within an allelic series)	11.9 upbm affinity estimate (log intensity, higher = more binding, comparable within an allelic series)	11.6 upbm affinity estimate (log intensity, higher = more binding, comparable within an allelic series)	11.9 upbm affinity estimate (log intensity, higher = more binding, comparable within an allelic series)
CCGCGGTA	9.81 upbm affinity estimate (log intensity, higher = more binding, comparable within an allelic series)	9.73 upbm affinity estimate (log intensity, higher = more binding, comparable within an allelic series)	9.75 upbm affinity estimate (log intensity, higher = more binding, comparable within an allelic series)	9.9 upbm affinity estimate (log intensity, higher = more binding, comparable within an allelic series)
AAGAGGGG	11.9 upbm affinity estimate (log intensity, higher = more binding, comparable within an allelic series)	12.2 upbm affinity estimate (log intensity, higher = more binding, comparable within an allelic series)	11.8 upbm affinity estimate (log intensity, higher = more binding, comparable within an allelic series)	12.1 upbm affinity estimate (log intensity, higher = more binding, comparable within an allelic series)
CACGGCTA	9.31 upbm affinity estimate (log intensity, higher = more binding, comparable within an allelic series)	9.28 upbm affinity estimate (log intensity, higher = more binding, comparable within an allelic series)	9.21 upbm affinity estimate (log intensity, higher = more binding, comparable within an allelic series)	9.29 upbm affinity estimate (log intensity, higher = more binding, comparable within an allelic series)
AGCTCGCG	9.6 upbm affinity estimate (log intensity, higher = more binding, comparable within an allelic series)	9.58 upbm affinity estimate (log intensity, higher = more binding, comparable within an allelic series)	9.62 upbm affinity estimate (log intensity, higher = more binding, comparable within an allelic series)	9.63 upbm affinity estimate (log intensity, higher = more binding, comparable within an allelic series)
CTGCGCAG	9.75 upbm affinity estimate (log intensity, higher = more binding, comparable within an allelic series)	9.81 upbm affinity estimate (log intensity, higher = more binding, comparable within an allelic series)	9.75 upbm affinity estimate (log intensity, higher = more binding, comparable within an allelic series)	9.93 upbm affinity estimate (log intensity, higher = more binding, comparable within an allelic series)
CGGCTGTA	9.81 upbm affinity estimate (log intensity, higher = more binding, comparable within an allelic series)	9.8 upbm affinity estimate (log intensity, higher = more binding, comparable within an allelic series)	9.77 upbm affinity estimate (log intensity, higher = more binding, comparable within an allelic series)	9.94 upbm affinity estimate (log intensity, higher = more binding, comparable within an allelic series)
CGATCGCA	9.9 upbm affinity estimate (log intensity, higher = more binding, comparable within an allelic series)	9.92 upbm affinity estimate (log intensity, higher = more binding, comparable within an allelic series)	9.93 upbm affinity estimate (log intensity, higher = more binding, comparable within an allelic series)	9.97 upbm affinity estimate (log intensity, higher = more binding, comparable within an allelic series)
CCGCTACC	9.71 upbm affinity estimate (log intensity, higher = more binding, comparable within an allelic series)	9.7 upbm affinity estimate (log intensity, higher = more binding, comparable within an allelic series)	9.66 upbm affinity estimate (log intensity, higher = more binding, comparable within an allelic series)	9.79 upbm affinity estimate (log intensity, higher = more binding, comparable within an allelic series)
CCGAGACG	9.51 upbm affinity estimate (log intensity, higher = more binding, comparable within an allelic series)	9.47 upbm affinity estimate (log intensity, higher = more binding, comparable within an allelic series)	9.47 upbm affinity estimate (log intensity, higher = more binding, comparable within an allelic series)	9.44 upbm affinity estimate (log intensity, higher = more binding, comparable within an allelic series)
TCCGGACA	9.56 upbm affinity estimate (log intensity, higher = more binding, comparable within an allelic series)	9.6 upbm affinity estimate (log intensity, higher = more binding, comparable within an allelic series)	9.6 upbm affinity estimate (log intensity, higher = more binding, comparable within an allelic series)	9.66 upbm affinity estimate (log intensity, higher = more binding, comparable within an allelic series)
ACTTAGCT	11.7 upbm affinity estimate (log intensity, higher = more binding, comparable within an allelic series)	11.8 upbm affinity estimate (log intensity, higher = more binding, comparable within an allelic series)	11.5 upbm affinity estimate (log intensity, higher = more binding, comparable within an allelic series)	11.9 upbm affinity estimate (log intensity, higher = more binding, comparable within an allelic series)
CCAGTCAC	9.45 upbm affinity estimate (log intensity, higher = more binding, comparable within an allelic series)	9.51 upbm affinity estimate (log intensity, higher = more binding, comparable within an allelic series)	9.45 upbm affinity estimate (log intensity, higher = more binding, comparable within an allelic series)	9.44 upbm affinity estimate (log intensity, higher = more binding, comparable within an allelic series)
CCACTCCA	12.5 upbm affinity estimate (log intensity, higher = more binding, comparable within an allelic series)	12.8 upbm affinity estimate (log intensity, higher = more binding, comparable within an allelic series)	12.3 upbm affinity estimate (log intensity, higher = more binding, comparable within an allelic series)	12.9 upbm affinity estimate (log intensity, higher = more binding, comparable within an allelic series)
CATCGCGA	9.66 upbm affinity estimate (log intensity, higher = more binding, comparable within an allelic series)	9.66 upbm affinity estimate (log intensity, higher = more binding, comparable within an allelic series)	9.73 upbm affinity estimate (log intensity, higher = more binding, comparable within an allelic series)	9.58 upbm affinity estimate (log intensity, higher = more binding, comparable within an allelic series)

Sequence	binding signal (NKX2-4 [1])	binding signal (NKX2-4 [2])	binding signal (NKX2-4 [3])	binding signal (NKX2-4 [4])
AGCTGCGG	9.39 upbm affinity estimate (log intensity, higher = more binding, comparable within an allelic series)	9.21 upbm affinity estimate (log intensity, higher = more binding, comparable within an allelic series)	9.33 upbm affinity estimate (log intensity, higher = more binding, comparable within an allelic series)	9.45 upbm affinity estimate (log intensity, higher = more binding, comparable within an allelic series)
ATACTTCA	12.4 upbm affinity estimate (log intensity, higher = more binding, comparable within an allelic series)	12.8 upbm affinity estimate (log intensity, higher = more binding, comparable within an allelic series)	12.3 upbm affinity estimate (log intensity, higher = more binding, comparable within an allelic series)	12.8 upbm affinity estimate (log intensity, higher = more binding, comparable within an allelic series)
CTACTCAA	12.1 upbm affinity estimate (log intensity, higher = more binding, comparable within an allelic series)	12.5 upbm affinity estimate (log intensity, higher = more binding, comparable within an allelic series)	12 upbm affinity estimate (log intensity, higher = more binding, comparable within an allelic series)	12.4 upbm affinity estimate (log intensity, higher = more binding, comparable within an allelic series)
AACTCTTG	11.7 upbm affinity estimate (log intensity, higher = more binding, comparable within an allelic series)	11.8 upbm affinity estimate (log intensity, higher = more binding, comparable within an allelic series)	11.6 upbm affinity estimate (log intensity, higher = more binding, comparable within an allelic series)	12 upbm affinity estimate (log intensity, higher = more binding, comparable within an allelic series)
ACCTGGGC	9.66 upbm affinity estimate (log intensity, higher = more binding, comparable within an allelic series)	9.68 upbm affinity estimate (log intensity, higher = more binding, comparable within an allelic series)	9.7 upbm affinity estimate (log intensity, higher = more binding, comparable within an allelic series)	9.78 upbm affinity estimate (log intensity, higher = more binding, comparable within an allelic series)
GCACTCGA	12.5 upbm affinity estimate (log intensity, higher = more binding, comparable within an allelic series)	13 upbm affinity estimate (log intensity, higher = more binding, comparable within an allelic series)	12.5 upbm affinity estimate (log intensity, higher = more binding, comparable within an allelic series)	13.1 upbm affinity estimate (log intensity, higher = more binding, comparable within an allelic series)
CCGGCTCA	9.54 upbm affinity estimate (log intensity, higher = more binding, comparable within an allelic series)	9.64 upbm affinity estimate (log intensity, higher = more binding, comparable within an allelic series)	9.59 upbm affinity estimate (log intensity, higher = more binding, comparable within an allelic series)	9.56 upbm affinity estimate (log intensity, higher = more binding, comparable within an allelic series)
TACTTCAA	12.5 upbm affinity estimate (log intensity, higher = more binding, comparable within an allelic series)	12.9 upbm affinity estimate (log intensity, higher = more binding, comparable within an allelic series)	12.4 upbm affinity estimate (log intensity, higher = more binding, comparable within an allelic series)	13 upbm affinity estimate (log intensity, higher = more binding, comparable within an allelic series)
ACGTACTC	11.8 upbm affinity estimate (log intensity, higher = more binding, comparable within an allelic series)	12 upbm affinity estimate (log intensity, higher = more binding, comparable within an allelic series)	11.7 upbm affinity estimate (log intensity, higher = more binding, comparable within an allelic series)	11.9 upbm affinity estimate (log intensity, higher = more binding, comparable within an allelic series)
CGGTCGTA	9.63 upbm affinity estimate (log intensity, higher = more binding, comparable within an allelic series)	9.64 upbm affinity estimate (log intensity, higher = more binding, comparable within an allelic series)	9.66 upbm affinity estimate (log intensity, higher = more binding, comparable within an allelic series)	9.81 upbm affinity estimate (log intensity, higher = more binding, comparable within an allelic series)
ACTCATAG	11.7 upbm affinity estimate (log intensity, higher = more binding, comparable within an allelic series)	11.8 upbm affinity estimate (log intensity, higher = more binding, comparable within an allelic series)	11.6 upbm affinity estimate (log intensity, higher = more binding, comparable within an allelic series)	11.9 upbm affinity estimate (log intensity, higher = more binding, comparable within an allelic series)
CGGTTCCA	9.98 upbm affinity estimate (log intensity, higher = more binding, comparable within an allelic series)	9.95 upbm affinity estimate (log intensity, higher = more binding, comparable within an allelic series)	9.92 upbm affinity estimate (log intensity, higher = more binding, comparable within an allelic series)	10 upbm affinity estimate (log intensity, higher = more binding, comparable within an allelic series)
ATGCGTCC	9.7 upbm affinity estimate (log intensity, higher = more binding, comparable within an allelic series)	9.56 upbm affinity estimate (log intensity, higher = more binding, comparable within an allelic series)	9.58 upbm affinity estimate (log intensity, higher = more binding, comparable within an allelic series)	9.59 upbm affinity estimate (log intensity, higher = more binding, comparable within an allelic series)
AGGCAGCC	9.69 upbm affinity estimate (log intensity, higher = more binding, comparable within an allelic series)	9.68 upbm affinity estimate (log intensity, higher = more binding, comparable within an allelic series)	9.68 upbm affinity estimate (log intensity, higher = more binding, comparable within an allelic series)	9.7 upbm affinity estimate (log intensity, higher = more binding, comparable within an allelic series)
GCCCTTAA	12 upbm affinity estimate (log intensity, higher = more binding, comparable within an allelic series)	12.3 upbm affinity estimate (log intensity, higher = more binding, comparable within an allelic series)	12 upbm affinity estimate (log intensity, higher = more binding, comparable within an allelic series)	12.2 upbm affinity estimate (log intensity, higher = more binding, comparable within an allelic series)
AGTACTCA	12.5 upbm affinity estimate (log intensity, higher = more binding, comparable within an allelic series)	12.9 upbm affinity estimate (log intensity, higher = more binding, comparable within an allelic series)	12.4 upbm affinity estimate (log intensity, higher = more binding, comparable within an allelic series)	12.9 upbm affinity estimate (log intensity, higher = more binding, comparable within an allelic series)
ATGAGTGG	12.4 upbm affinity estimate (log intensity, higher = more binding, comparable within an allelic series)	12.8 upbm affinity estimate (log intensity, higher = more binding, comparable within an allelic series)	12.3 upbm affinity estimate (log intensity, higher = more binding, comparable within an allelic series)	12.8 upbm affinity estimate (log intensity, higher = more binding, comparable within an allelic series)

— publication PMC11006913
